The results in this text go back to PubChem BioAssay (EPA / NIEHS).

Activity calls are given as the source filed them. Rule for the calls: active = hit-call score of the fitted dose curve at least 0.9, where 1 is the maximum; inactive = score below 0.9.

Read-out in test [1]: Thrombomodulin, THBD (gene 7056)
Put plainly: BSK_CASM3C_Thrombomodulin: BioMAP Diversity Plus: CASM3C Assay for Thrombomodulin Biomarker Activity (AID 2283051).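 Note: thrombomodulin protein level measured by ELISA 24 h after dosing.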 The note with it: primary human coronary artery smooth muscle cells; actives raise or lower the signal.

Read-out in test [2]: Tissue Factor, F3 (gene 2152)
Put plainly: BSK_CASM3C_TissueFactor: BioMAP Diversity Plus: CASM3C Assay for Tissue Factor Biomarker Activity (AID 2283052).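 Note: cell surface tissue factor protein level read by ELISA.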 The note with it: primary human coronary artery smooth muscle cells; actives raise or lower the signal.

Read-out in test [3]: Interferon-gamma inducible Protein 10 (IP10), CXCL10 (gene 3627)
As to the kind of experiment: BSK_hDFCGF_IP10: BioMAP Diversity Plus: hDFCGF Assay for Interferon-gamma inducible Protein 10 (IP10) Biomarker Activity (AID 2283053). Conditions: primary human foreskin fibroblasts; actives raise or lower the signal. The essentials: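 Cells: human dermal foreskin fibroblasts. Exposure: 24 h post-dosing. Detection: IP-10 ELISA, with values expressed against DMSO controls and fitted in both directions.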

Read-out in test [4]: Urokinase-type plasminogen activator receptor (uPAR), PLAUR (gene 5329)
As to the kind of experiment: BSK_CASM3C_uPAR: BioMAP Diversity Plus: CASM3C Assay for Urokinase-type plasminogen activator receptor (uPAR) Biomarker Activity (AID 2283054).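 Note: cell-surface uPAR protein level quantified by ELISA.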 The note with it: primary human coronary artery smooth muscle cells; actives raise or lower the signal.

Read-out in test [5]: Vascular cell adhesion molecule 1 (VCAM1), VCAM1 (gene 7412)
As to the kind of experiment: BSK_CASM3C_VCAM1: BioMAP Diversity Plus: CASM3C Assay for Vascular cell adhesion molecule 1 (VCAM1) Biomarker Activity (AID 2283055).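 Note: VCAM-1 protein level quantified by ELISA on the cells.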 The note with it: primary human coronary artery smooth muscle cells; actives raise or lower the signal.

Read-out in test [6]: Collagen III, COL3A1 (gene 1281)
Put plainly: BSK_hDFCGF_CollagenIII: BioMAP Diversity Plus: hDFCGF Assay for Collagen III Biomarker Activity (AID 2283056). Conditions: primary human foreskin fibroblasts; actives raise or lower the signal. The essentials:
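Human foreskin primary fibroblasts were exposed to test chemicals for 24 h, after which collagen III was quantified by ELISA. Activity was fitted bidirectionally against DMSO as negative control and baseline.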

Read-out in test [7]: Epidermal growth factor receptor (EGFR), EGFR (gene 1956)
Put plainly: BSK_hDFCGF_EGFR: BioMAP Diversity Plus: hDFCGF Assay for Epidermal growth factor receptor (EGFR) Biomarker Activity (AID 2283057). The note with it: primary human foreskin fibroblasts; actives raise or lower the signal. The essentials:
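Dosing human primary skin fibroblasts, then measuring surface EGFR by ELISA at 24 h, gives the endpoint; gains and losses relative to DMSO were fitted in both directions.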

Read-out in test [8]: Interleukin-8 (IL8), CXCL8 (gene 3576)
Put plainly: BSK_hDFCGF_IL8: BioMAP Diversity Plus: hDFCGF Assay for Interleukin-8 (IL8) Biomarker Activity (AID 2283058). Conditions: primary human foreskin fibroblasts; actives raise or lower the signal. The essentials: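 hDFCGF human dermal fibroblasts; 24 h chemical exposure; IL-8 by ELISA; bidirectional curve fit vs DMSO baseline; gain or loss of signal scored.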

Read-out in test [9]: Macrophage colony-stimulating factor (MCSF), CSF1 (gene 1435)
Put plainly: BSK_hDFCGF_MCSF: BioMAP Diversity Plus: hDFCGF Assay for Macrophage colony-stimulating factor (MCSF) Biomarker Activity (AID 2283060). Conditions: primary human foreskin fibroblasts; actives raise or lower the signal. The gist of the method: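 Human foreskin primary fibroblasts were treated with test chemical for 24 h, and M-CSF was then measured by ELISA. Data were fitted bidirectionally against DMSO as the negative control and activity baseline.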

Test [10] can be described thus: BSK_hDFCGF_SRB: Viability Assessment in the BioMAP Diversity Plus: hDFCGF Assay (AID 2283061).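 Note: cells exposed to compound for 24 h before the read.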 The note with it: primary human foreskin fibroblasts. The gist of the method:
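Human foreskin primary fibroblasts were treated with compound and assessed 24 h after dosing. Total protein was measured by sulforhodamine B staining (0.1% SRB after 10% TCA fixation, 560 nm read) as a cytotoxicity marker, with bidirectional fitting against DMSO baseline.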

Read-out in test [11]: TIMP metallopeptidase inhibitor 1 (TIMP1), TIMP1 (gene 7076)
Put plainly: BSK_hDFCGF_TIMP1: BioMAP Diversity Plus: hDFCGF Assay for TIMP metallopeptidase inhibitor 1 (TIMP1) Biomarker Activity (AID 2283062). The note with it: primary human foreskin fibroblasts; actives raise or lower the signal. The essentials:
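Primary human foreskin fibroblasts in the hDFCGF system were dosed with compound for 24 h, then TIMP-1 was measured by ELISA. Activity was fitted bidirectionally relative to DMSO control; parallel SRB staining assessed cytotoxicity.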

Read-out in test [12]: Monokine induced gamma interferon (MIG), CXCL9 (gene 4283)
Put plainly: BSK_hDFCGF_MIG: BioMAP Diversity Plus: hDFCGF Assay for Monokine induced gamma interferon (MIG) Biomarker Activity (AID 2283063). The note with it: primary human foreskin fibroblasts; actives raise or lower the signal. The essentials: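 ELISA read-out of MIG from primary human dermal fibroblasts 24 h post-dosing. Gain or loss of signal fitted bidirectionally, DMSO as baseline.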

Read-out in test [13]: Matrix Metallopeptidase 1 (MMP1), MMP1 (gene 4312)
Put plainly: BSK_hDFCGF_MMP1: BioMAP Diversity Plus: hDFCGF Assay for Matrix Metallopeptidase 1 (MMP1) Biomarker Activity (AID 2283064). The note with it: primary human foreskin fibroblasts; actives raise or lower the signal. The essentials:
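MMP1 levels quantified by ELISA 24 h after dosing human dermal fibroblast cultures, with parallel SRB total-protein staining for overt cytotoxicity. Data fitted in both directions against DMSO baseline.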

Read-out in test [14]: Vascular cell adhesion molecule 1 (VCAM1), VCAM1 (gene 7412)
As to the kind of experiment: BSK_hDFCGF_VCAM1: BioMAP Diversity Plus: hDFCGF Assay for Vascular cell adhesion molecule 1 (VCAM1) Biomarker Activity (AID 2283065).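 For AC50: VCAM-1 protein level quantified by ELISA after 24 h chemical exposure.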 The note with it: primary human foreskin fibroblasts; actives raise or lower the signal. The gist of the method:
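Primary human foreskin fibroblasts (hDFCGF system) were dosed with chemical and VCAM-1 was measured by ELISA 24 h later. Bidirectional curve fitting used DMSO as negative control and activity baseline.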

Read-out in test [15]: Plasminogen activator inhibitor-1 (PAI1), SERPINE1 (gene 5054)
As to the kind of experiment: BSK_hDFCGF_PAI1: BioMAP Diversity Plus: hDFCGF Assay for Plasminogen activator inhibitor-1 (PAI1) Biomarker Activity (AID 2283066). Conditions: primary human foreskin fibroblasts; actives raise or lower the signal. The gist of the method:
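Fibroblasts from human foreskin were treated with test chemical. After 24 h, PAI-1 was measured by ELISA. Activity was fitted in both directions relative to DMSO.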

Read-out in test [16]: Intercellular Adhesion Molecule 1 (ICAM1), ICAM1 (gene 3383)
Put plainly: BSK_KF3CT_ICAM1: BioMAP Diversity Plus: KF3CT Assay for Intercellular Adhesion Molecule 1 (ICAM1) Biomarker Activity (AID 2283067). Conditions: primary human keratinocytes with fibroblasts; actives raise or lower the signal. The essentials: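 Human keratinocyte plus foreskin fibroblast primary co-culture was exposed to chemical for 24 h. ICAM-1 was then quantified by ELISA, and the data were fit bidirectionally against DMSO as the negative control and baseline.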

Read-out in test [17]: Interferon-gamma inducible Protein 10 (IP10), CXCL10 (gene 3627)
As to the kind of experiment: BSK_KF3CT_IP10: BioMAP Diversity Plus: KF3CT Assay for Interferon-gamma inducible Protein 10 (IP10) Biomarker Activity (AID 2283068). Conditions: primary human keratinocytes with fibroblasts; actives raise or lower the signal. The essentials: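 In a primary skin co-culture of keratinocytes and fibroblasts, IP-10 is quantified by ELISA at 24 h after dosing. SRB staining of parallel wells monitors overt toxicity. Curves are fitted both directions against DMSO.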

A short description of test [18]: BSK_KF3CT_SRB: Viability Assessment in the BioMAP Diversity Plus: KF3CT Assay (AID 2283069). Conditions: primary human keratinocytes with fibroblasts. The gist of the method: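 Cytotoxicity was gauged by SRB staining (0.1% SRB, 10% TCA fixation, 560 nm) of parallel cultures at 24 h. The cells were primary human skin keratinocytes co-cultured with fibroblasts, and activity was fitted in both directions against DMSO.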

Read-out in test [19]: Interleukin-1 alpha (IL1a), IL1A (gene 3552)
As to the kind of experiment: BSK_KF3CT_IL1a: BioMAP Diversity Plus: KF3CT Assay for Interleukin-1 alpha (IL1a) Biomarker Activity (AID 2283070). The note with it: primary human keratinocytes with fibroblasts; actives raise or lower the signal. The gist of the method:
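IL-1a was detected by ELISA 24 h after chemical treatment of a co-culture of human skin keratinocytes and foreskin fibroblasts. Gain or loss of signal was fitted against the DMSO baseline.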

The nature of test [20]: BSK_hDFCGF_Proliferation: Cell Proliferation Assessment in the BioMAP Diversity Plus: hDFCGF Assay (AID 2283059).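 Note: curves fitted for both rise and fall of signal versus DMSO baseline.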 Conditions: primary human foreskin fibroblasts. The essentials: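 Primary human foreskin fibroblasts, sub-confluent; […]; 10% TCA fix, 0.1% SRB stain, A560 total protein. Gain/loss fitted bidirectionally vs DMSO control.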

In the case of `O=[N+]([O-])c1ccc(Cl)c(Cl)c1`, the result in test [1], in test [2], in [3], in test [4], in test [5] and in test [6] was inactive. Also, the result in [7], in test [8], in test [9], in test [10], in test [11] and in [12] was inactive. In addition, the outcome in [13], in test [14], in test [15], in [16], in [17] and in test [18] was inactive. Moreover, in test [19], the outcome was inactive.

As usually defined, the AC50 is the midpoint of the concentration-response curve, whichever way the signal moves. Consider `C=CC(=O)OCC(CC)(COC(=O)C=C)COC(=O)C=C`, for which, in test [1], the result was inactive. Also, the AC50 was 0.847 µM (active) in test [2]; 1.71 µM (active) in [3]; 1.97 µM (active) in test [4]; 1.65 µM (active) in test [5]; 1.03 µM (active) in test [6]; 1.59 µM (active) in test [7]. Also, the AC50 is 3.17 µM (active) in test [8]; 0.795 µM (active) in [20]; 2.11 µM (active) in test [9]; 1.11 µM (active) in test [11]; 1.4 µM (active) in test [12]; 3.85 µM (active) in test [13]. For the same compound, the AC50 was 1.07 µM (active) in test [14]; 1.08 µM (active) in test [15]; 2.16 µM (active) in test [16]; 3.17 µM (active) in [17]; 3.15 µM (active) in test [18]; 2.16 µM (active) in test [19].

For the compound `ClC1=C(Cl)C2(Cl)C3C(Cl)C(Cl)CC3C1(Cl)C2(Cl)Cl` (stereo not given), the AC50 in [1] is 24.1 µM (active); in test [3] it was 7.58 µM (active); in test [5], 25.4 µM (active); in [6], 6.06 µM (active); in [8], 10.8 µM (active); in test [20] it was 6.97 µM (active). Besides, the AC50 in test [9] is 5.82 µM (active); in test [12] it was 9.26 µM (active); in test [13], 10.1 µM (active); in [14], 5.47 µM (active); in [15], 10.3 µM (active); in test [16] it was 31.9 µM (active). In addition, the AC50 is 16.1 µM (active) in [17], 28.2 µM (active) in [18] and 20 µM (active) in test [19]. Also, the outcome in [2], in [4] and in test [7] was inactive.

As for `c1ccc2c(c1)Nc1ccccc1S2`, the AC50 is 0.542 µM (active) in test [1]; 20 µM (active) in test [3]; 30.4 µM (active) in [20]; 9.32 µM (active) in [9]; 20 µM (active) in test [14]; 29.4 µM (active) in test [15]. Also, the result in test [2], in test [4], in test [5], in test [6], in test [7] and in test [8] was inactive. Also, the result in [11], in [12], in test [13], in test [16], in [17] and in test [18] was inactive. The result in [19] was inactive.
